Assay results taken from the supplement of paper PMC4466140.

B1: unnamed (peptide)
chain: IKKRNKIRLPSGSPE

Biological target: AgAbp1
Test: SPOT peptide array binding signal intensity (averaged, normalized) (arbitrary units (background-subtracted, floor 0; scale differs between SH3 domains)); higher = stronger binding of the SH3 domain to the peptide
Method in brief: (§1)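 Binding signal refers to normalized, background-subtracted spot intensity averaged over replicates, expressed in arbitrary units that differ between domains. GST-fused SH3 domains from four yeast species were incubated at 10 μg/ml overnight at 4°C on cellulose membranes of synthetic 15-mer peptides with cysteines replaced by serines. Bound protein was detected with anti-GST antibody, an HRP anti-mouse secondary and luminol, and quantified with Genespotter.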

| Binder | SPOT peptide array binding signal intensity |
| --- | --- |
| B1 | 286 |

Biological target: AgBbc1
Test: as above
Method in brief: as §1

| Binder | SPOT peptide array binding signal intensity |
| --- | --- |
| B1 | 23.8 |

Biological target: AgBem1-D1
Test: as above
Method in brief: as §1

| Binder | SPOT peptide array binding signal intensity |
| --- | --- |
| B1 | 55 |

Biological target: AgBzz1-D1
Test: as above
Method in brief: as §1

| Binder | SPOT peptide array binding signal intensity |
| --- | --- |
| B1 | 22 |

Biological target: AgBzz1-D2
Test: as above
Method in brief: as §1

| Binder | SPOT peptide array binding signal intensity |
| --- | --- |
| B1 | 34.5 |

Biological target: AgCyk3
Test: as above
Method in brief: as §1

| Binder | SPOT peptide array binding signal intensity |
| --- | --- |
| B1 | 7 |

Biological target: AgFus1
Test: as above
Method in brief: as §1

| Binder | SPOT peptide array binding signal intensity |
| --- | --- |
| B1 | 279 |

Biological target: AgHof1
Test: as above
Method in brief: as §1

| Binder | SPOT peptide array binding signal intensity |
| --- | --- |
| B1 | 52.5 |

Biological target: AgHse1
Test: as above
Method in brief: as §1

| Binder | SPOT peptide array binding signal intensity |
| --- | --- |
| B1 | 766 |

Biological target: AgLsb1
Test: as above
Method in brief: as §1

| Binder | SPOT peptide array binding signal intensity |
| --- | --- |
| B1 | 7 |

Biological target: AgLsb4
Test: as above
Method in brief: as §1

| Binder | SPOT peptide array binding signal intensity |
| --- | --- |
| B1 | 97 |

Biological target: AgMyo5
Test: as above
Method in brief: as §1

| Binder | SPOT peptide array binding signal intensity |
| --- | --- |
| B1 | 1.75 |

Biological target: AgNbp2
Test: as above
Method in brief: as §1

| Binder | SPOT peptide array binding signal intensity |
| --- | --- |
| B1 | 202 |

Biological target: AgRvs167
Test: as above
Method in brief: as §1

| Binder | SPOT peptide array binding signal intensity |
| --- | --- |
| B1 | 5.67 |

Biological target: AgSho1
Test: as above
Method in brief: as §1

| Binder | SPOT peptide array binding signal intensity |
| --- | --- |
| B1 | 36 |

Biological target: AgSla1-D1-D2
Test: as above
Method in brief: as §1

| Binder | SPOT peptide array binding signal intensity |
| --- | --- |
| B1 | 89 |

Biological target: AgSla1-D3
Test: as above
Method in brief: as §1

| Binder | SPOT peptide array binding signal intensity |
| --- | --- |
| B1 | 7 |

Biological target: CaAbp1-D1
Test: as above
Method in brief: as §1

| Binder | SPOT peptide array binding signal intensity |
| --- | --- |
| B1 | 1510 |

Biological target: CaAbp1-D2
Test: as above
Method in brief: as §1

| Binder | SPOT peptide array binding signal intensity |
| --- | --- |
| B1 | 858 |

Biological target: CaBbc1
Test: as above
Method in brief: as §1

| Binder | SPOT peptide array binding signal intensity |
| --- | --- |
| B1 | 94.2 |

Biological target: CaBem1-D1
Test: as above
Method in brief: as §1

| Binder | SPOT peptide array binding signal intensity |
| --- | --- |
| B1 | 16 |

Biological target: CaBzz1-D1
Test: as above
Method in brief: as §1

| Binder | SPOT peptide array binding signal intensity |
| --- | --- |
| B1 | 104 |

Biological target: CaBzz1-D2
Test: as above
Method in brief: as §1

| Binder | SPOT peptide array binding signal intensity |
| --- | --- |
| B1 | 132 |

Biological target: CaCyk3
Test: as above
Method in brief: as §1

| Binder | SPOT peptide array binding signal intensity |
| --- | --- |
| B1 | 17 |

Biological target: CaFus1
Test: as above
Method in brief: as §1

| Binder | SPOT peptide array binding signal intensity |
| --- | --- |
| B1 | 615 |

Biological target: CaHof1
Test: as above
Method in brief: as §1

| Binder | SPOT peptide array binding signal intensity |
| --- | --- |
| B1 | 1.25 |

Biological target: CaHse1
Test: as above
Method in brief: as §1

| Binder | SPOT peptide array binding signal intensity |
| --- | --- |
| B1 | 38 |

Biological target: CaLsb1
Test: as above
Method in brief: as §1

| Binder | SPOT peptide array binding signal intensity |
| --- | --- |
| B1 | 1.5 |

Biological target: CaLsb4
Test: as above
Method in brief: as §1

| Binder | SPOT peptide array binding signal intensity |
| --- | --- |
| B1 | 79 |

Biological target: CaMyo5
Test: as above
Method in brief: as §1

| Binder | SPOT peptide array binding signal intensity |
| --- | --- |
| B1 | 1.5 |

Biological target: CaNbp2
Test: as above
Method in brief: as §1

| Binder | SPOT peptide array binding signal intensity |
| --- | --- |
| B1 | 271 |

Biological target: CaRvs167
Test: as above
Method in brief: as §1

| Binder | SPOT peptide array binding signal intensity |
| --- | --- |
| B1 | 11.7 |

Biological target: CaRvs167-3
Test: as above
Method in brief: as §1

| Binder | SPOT peptide array binding signal intensity |
| --- | --- |
| B1 | 67.2 |

Biological target: CaSho1
Test: as above
Method in brief: as §1

| Binder | SPOT peptide array binding signal intensity |
| --- | --- |
| B1 | 506 |

Biological target: CaSla1-D1-D2
Test: as above
Method in brief: as §1

| Binder | SPOT peptide array binding signal intensity |
| --- | --- |
| B1 | 30 |

Biological target: CaSla1-D3
Test: as above
Method in brief: as §1

| Binder | SPOT peptide array binding signal intensity |
| --- | --- |
| B1 | 0.5 |

Biological target: ScAbp1
Test: as above
Method in brief: as §1

| Binder | SPOT peptide array binding signal intensity |
| --- | --- |
| B1 | 39 |
